Hits are enriched below; roughly 19% of the tested compounds scored in any of these assays.
TDP1 cell CPT: qHTS for Inhibitors of human tyrosyl-DNA phosphodiesterase 1 (TDP1): qHTS in cells in presence of CPT | Potency, µM (doses to about 46.2 µM), for the others: at the highest dose activity change, negative = growth inhibition, actives largely listed as inhibitors | AID 686979, 2013 | chicken DT40 Tdp1-/-;hTDP1 cells + 20 nM CPT, ATP luminescence, 48 h | 420,000 compounds, 12% hits; note: potency is the fitted concentration of half-maximal effect; nearly all actives have a fitted effect of over 55% in size
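Chicken DT40 Tdp1-/- cells complemented with human TDP1, 400 cells/well, exposed to compounds plus 20 nM camptothecin for at least 48 h at 37 C; viability read as ATP content by CellTiter-Glo luminescence.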
DT40 TDP1 no CPT: qHTS for Inhibitors of human tyrosyl-DNA phosphodiesterase 1 (TDP1): qHTS in cells in absence of CPT; Potency, µM (top dose mostly 46.2 µM), inactives show at the highest dose activity change, negative = growth inhibition, usual class: inhibitors; 420,000 compounds, 15% hits; DT40 Tdp1-/- hTDP1 cells, no CPT, ATP luminescence, 48 h; note: potency is the fitted concentration of half-maximal effect; nearly all actives have a fitted effect of over 55% in size
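A cellular qHTS used chicken DT40 cells lacking endogenous Tdp1 but carrying stably transfected human TDP1. Compounds were applied without camptothecin, and cell growth kinetics were judged by ATP-dependent luminescence after ≥48 hr.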
HT1080 IDH1KD tx: qHTS for induction of synthetic lethality in tumor cells producing 2HG: qHTS for the HT-1080-IDH1KD cell line | AID 686971, 2013 | 360,000 compounds, 2% hits | HT-1080 IDH1 knockdown viability, ATP luminescence, 48 h | Potency, µM (highest dose often 46.1 µM), for the others: at the highest dose activity, negative = toxicity, usual class: cytotoxic;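 note: potency is the fitted concentration of half-maximal effect; 0% = DMSO wells and -100% = cell-free medium wells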
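Using the IDH1-knockdown HT-1080 line run in the same batch and compound series as the NT line, viability after 48 h at 37 °C was determined by CellTiter-Glo luminescence and expressed as % activity.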
HT1080NT lethal: qHTS for induction of synthetic lethality in tumor cells producing 2HG: qHTS for the HT-1080-NT fibrosarcoma cell line; HT-1080-NT fibrosarcoma viability, CellTiter-Glo ATP luminescence, 48 h; Potency, µM (titrated, usually from 46.1 µM), for the others: at the top dose activity, negative = less viability, most hits filed as cytotoxic; 360,000 compounds, 1.6% hits; AID 686970, 2013;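 note: NT is the 2HG producing partner of a matched IDH1 knockdown line; potency is the fitted concentration of half-maximal effect; 0% = DMSO-treated cells and -100% = media-only wells without cells; nearly all actives have a fitted effect of over 55% in size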
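Luminescent CellTiter-Glo readout after 48 hours of compound exposure at 37 degrees C defined viability of HT-1080-NT cells. Activity was normalized to DMSO wells and cell-free media wells; concentration-response curves were fitted and assigned curve classes.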
IL1B secr inh: qHTS for Inhibitors of Inflammasome Signaling: IL-1-beta AlphaLISA Primary Screen; THP-1 LPS/ATP IL-1B secretion, AlphaLISA, 16 h; stronger effect = lower value; activity change, % at 57.5 µM; 360,000 compounds, 4.7% hits; AID 743279, 2014; in the data active = activity change below about -50%; inconclusive = mostly about -30% to -49%
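THP-1 cells pretreated 1 hr with compounds (up to 57.5 uM final), then stimulated with LPS (250 ng/mL final) plus ATP (1.25 mM final); secreted IL-1B measured by AlphaLISA after 16 hr, decreased signal indicating inhibition.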
* marks the source's active call; other numbers are inactive results; ? = inconclusive; / = not tested or not shown; [ ] = remark or other dose. Unless noted, calls come from the whole dose curve; as a rule, active = well fitted curve in the direction sought with a large enough effect; inconclusive = small, poorly fitted or top-dose-only effect, or another doubt; inactive = no such curve, though single readings can be large; an effect the other way counts as inactive or inconclusive. Unless noted, % is set by controls: 0 for no effect and ±100 for the full control effect.

SMILES | TDP1 cell CPT | DT40 TDP1 no CPT | HT1080 IDH1KD tx | HT1080NT lethal | IL1B secr inh
CCOc1ccc(CNC(=O)c2ccc(NC(=O)N3CCCCc4ccccc43)cc2)cc1OC | -21% | 3% | / | / | /
CCS(=O)(=O)N1CCc2cc(C(=O)Nc3ccc(OC)cc3OC)ccc21 | ? | 16µM* | / | / | /
CCCCN(C=O)c1c(CC)nc2c(OCc3ccc(S(C)(=O)=O)cc3)cccn12 | -24% | ? | -26% | 2% | -12
O=C(NCCN1C(=O)S/C(=C/c2cccnc2)C1=O)c1cccs1 | ? | ? | -2% | 0%[9.24 µM] | ?
CCN(CC)S(=O)(=O)c1ccc(Oc2ccccc2OC)cc1 | 18µM* | ? | -21% | -4% | 0
O=C(c1ccc(CS(=O)c2cccc(Cl)c2)o1)N1CCN(C2CCCCC2)CC1 (stereo not drawn) | -28% | -2% | -12% | 4% | -5
CC(=O)N1CCCC1c1nc2ccccc2n1Cc1ccccc1Cl (stereo not drawn) | ? | 18µM* | / | / | /
CC(C)COc1ccc(C(=O)N(Cc2cccc(F)c2)C2CCS(=O)(=O)C2)cc1 (stereo not drawn) | 21µM* | ? | / | / | /
CC(=O)N1CCN(c2ccc(Oc3ccc([N+](=O)[O-])c(C(F)(F)F)c3)cc2)CC1 | 12µM* | 2.9µM* | -29% | ? | -83*
NC(N)=N/N=C/c1ccc(OCc2ccc(Cl)cc2)cc1 | 21µM* | ? | ? | 16µM* | -94*
CCOCCCNC(=O)C(c1ccc(Cl)cc1)N(Cc1cccs1)C(=O)c1ccc(NC(C)=O)cc1 (stereo not drawn) | 15µM* | 16µM* | / | / | /
COc1cc2ncnc(NCc3ccco3)c2cc1OC | 18µM* | ? | 0% | 4% | -11
CCCC#Cc1ccc2c(c1)O[C@H](CN(C)S(=O)(=O)c1cccc(OC)c1)[C@H](C)CN([C@H](C)CO)S2(=O)=O | 15µM* | 16µM* | ? | ? | -16
Cc1cc(OC(C)C(N)=O)nc(-c2ccccc2)n1 (stereo not drawn) | 31% | -28% | -2% | -7% | 2
CN(C)CCSc1nnc2[nH]c3ccccc3c2n1 | 4% | -24% | -1% | -1% | -14
O=C(/C=C/c1ccccc1)Nc1ncn[nH]1 | 7.3µM* | 10µM* | 7.9µM* | 11µM* | -108*
Cc1ccc(C)c(CSc2nc3[nH]ncc3c(=O)[nH]2)c1 | 2.6µM* | 1µM* | 1.8µM* | 1.3µM* | -7
COc1ccc(Cl)cc1NC(=O)C(C)Sc1n[nH]c(N)n1 (stereo not drawn) | -21% | ? | -3% | 0% | 0
Cc1ccccc1CNC(=O)c1sc2ncnc(N(C)C3CCCCC3)c2c1C | ? | 21µM* | / | / | /
Nc1nonc1C(=O)NCCNC(=O)c1ccc(Cl)cc1 | 7% | -14% | 16% | 16% | 28
O=C(Nc1ccn(CCCNCC2CCCCC2)c(=O)n1)OCc1ccccc1 | ? | ? | -1% | -15% | -21
COc1ccc(N2CCN(CCCn3c(=S)[nH]c4ccccc4c3=O)CC2)cc1 | ? | ? | ? | -27% | 21
Cc1cc2oc(C(=O)N(Cc3ccccc3F)C3CCS(=O)(=O)C3)c(C)c2cc1Cl (stereo not drawn) | ? | 16µM* | / | / | /
NC(=O)Cc1nc(-c2ccccc2)cs1 | 1% | 5% | ? | 21% | -2
O=C(Cn1c(=O)n(Cc2ccc(C(=O)NCc3ccc4c(c3)OCO4)cc2)c(=O)c2ccccc21)Nc1ccc(F)cc1F | -7% | ? | / | / | /
SMILES | TDP1 cell CPT | DT40 TDP1 no CPT | HT1080 IDH1KD tx | HT1080NT lethal | IL1B secr inh
CCCCN(CCCC)Cc1ccc(C(=O)NNC(=O)Nc2ccc(F)cc2)o1 | ? | ? | -6% | 0% | -18
COc1ccc(CN(CC(O)COCc2ccccc2)S(=O)(=O)c2ccccc2Br)cc1OC (stereo not drawn) | ? | 16µM* | -26% | -27% | -64*
Cc1ccc(-n2nc(C(=O)N3CCN(c4cccc(C(F)(F)F)c4)CC3)c(=O)n(C)c2=O)cc1 | ? | 18µM* | / | / | /
Cc1cccc(C(=O)N2CC3(C)CC2CC(C)(C)C3)c1 (stereo not drawn) | 21µM* | 23µM* | 9% | 9% | 22
COC(=O)c1cc(S(=O)(=O)Nc2cc(OC)cc(OC)c2)cn1C | -27% | ? | -13% | -3% | 5
O=C1/C(=C/c2cccnc2)SC(=S)N1c1ccccc1 | -16% | -8% | 12% | 2% | 17
CCOc1ccc(NC(=O)CCSc2nc3c(c(CC)c2C#N)C(=O)CC(C)(C)C3)cc1 | ? | 21µM* | -7% | -10% | -15
COc1ccc(C(CNC(=O)Cc2c(F)cccc2Cl)N2CCCCC2)cc1 (stereo not drawn) | -8% | -9% | 12% | 1% | -5
CC(=O)c1ccc(OCC(O)Cn2nnc3ccccc32)cc1 (stereo not drawn) | ? | -21% | 7%[9.24 µM] | -26% | 0
O=C(Nc1ccc(-c2nnc(-c3ccco3)o2)cc1)C(c1ccccc1)c1ccccc1 | 9.2µM* | 8.2µM* | -30% | -25% | -8
CS(=O)(=O)N1CCC(C(=O)N2CCN(c3cccc(Cl)c3)CC2)CC1 | 1% | -29% | 2% | ? | 10
CC(=O)N1CCN(C(=O)c2ccc3c(c2)OCCO3)CC1 | 8% | 10% | 15% | -2% | -7
COc1cc(CNc2ccc3[nH]c(=O)[nH]c3c2)cc(Br)c1OCc1ccccc1F | 10µM* | 21µM* | ? | -22% | -60*
CCCn1c(SCc2ccc(Cl)cc2)nc2c1c(=O)[nH]c(=O)n2C | ? | 16µM* | ? | -26% | -10
CCOC(=O)C1CCN(C(=O)C2CCN(C3=NS(=O)(=O)C(c4ccc(C)c(C)c4)=C3C)CC2)CC1 | 16µM* | ? | / | / | /
Cc1ccccc1-c1cc2nc(NCCOc3ccccc3Cl)n(C)c(=O)c2s1 | ? | ? | ? | ? | -12
O=C(CN(Cc1ccccc1Cl)C(=O)CNS(=O)(=O)c1ccc(F)cc1)NCC1CCCO1 (stereo not drawn) | -9% | ? | -1% | 2% | -9
COc1cccc(C(=O)Nc2nnc(S(=O)(=O)N(C)Cc3ccc(F)cc3)s2)c1 | -20% | -13% | -24% | -10% | 3
CC(C)NC(=O)N1Cc2cc(C(=O)NC3CCCC3)nc(-c3cccc(-c4cccnc4)c3)c2[C@@H]1CCO | ? | 13µM* | -23% | -27% | -13
